Data: PubChem BioAssay (NCI)
This is part of a sample that, as a whole, favours compounds with a hit. Of some 83,000 tested, about 20% had one in any assay.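 Interpretation: 100, growth as untreated; towards 0, rising growth inhibition; 0, no net growth; 0 to -100, cell death. Compounds scoring below 10 were considered active.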 Unmarked numbers belong to inactive results. Activity calls are given as the source filed them.

Assays:
Assay in all cases: NCI-60 one-dose screen, 48 h (100 = growth as untreated, 0 = no growth, -100 = all killed)
Settings in all cases: 10 µM unless noted
[1] = system: SK-MEL-2 melanoma
[2] = system: EKVX NSCLC
[3] = system: SN12C renal
[4] = system: UO-31 renal
[5] = system: TK-10 renal
[6] = system: ACHN renal
[7] = system: A498 renal
[8] = system: CCRF-CEM leukemia
[9] = system: MOLT-4 leukemia
[10] = system: SR leukemia
[11] = system: RPMI-8226 leukemia
[12] = system: OVCAR-8 ovarian
[13] = system: OVCAR-5 ovarian
[14] = system: OVCAR-4 ovarian
[15] = system: SK-OV-3 ovarian
[16] = system: IGROV1 ovarian
[17] = system: OVCAR-3 ovarian
[18] = system: HS 578T breast
[19] = system: NCI/ADR-RES ovarian
[20] = system: T-47D breast

Structure (SMILES)	growth [1]	growth [2]	growth [3]	growth [4]	growth [5]	growth [6]	growth [7]	growth [8]	growth [9]	growth [10]	growth [11]	growth [12]	growth [13]	growth [14]	growth [15]	growth [16]	growth [17]	growth [18]	growth [19]	growth [20]
C=C(C)[C@@H]1CC[C@]2(C(=O)OCCOCCOCC[P+](c3ccccc3)(c3ccccc3)c3ccccc3)CC[C@]3(C)[C@H](CC[C@@H]4[C@@]5(C)CC[C@H](OC(=O)C(Cl)Cl)C(C)(C)[C@@H]5CC[C@]43C)[C@@H]12	-45.4% (active)	-15.2% (active)	-46.9% (active)	-45.1% (active)	15.7%	-79.2% (active)	-28.3% (active)	4.25% (active)	-8.02% (active)	-32% (active)	-39.3% (active)	5.47% (active)	39.3%	-0.899% (active)	-8.97% (active)	6.43% (active)	-43.9% (active)	21.3%	50.2%	-21.2% (active)
COc1ccc2[nH]c(=O)c(/C=C/C(=O)/C=C/c3ccc(O)c(OC)c3)cc2c1	78.3%	59.4%	4.69% (active)	-70.8% (active)	61.1%	49.9%	89.7%	3.63% (active)	21%	1.27% (active)	-18.5% (active)	1.42% (active)	59.4%	64.3%	56.5%	2.67% (active)	-11.2% (active)	25.5%	47.9%	26%
O=C(/C(=C/c1ccc([N+](=O)[O-])cc1)SCc1ccc(Cl)cc1)c1ccc(F)cc1	81.3%	59.7%	45.9%	45.8%	94.7%	54%	70.5%	4.66% (active)	7.69% (active)	0.569% (active)	-25.6% (active)	57.8%	95.4%	60.9%	63.9%	58.4%	54%	27.9%	51%	36.4%
NC(=N\N=C\c1ccccc1O)/C(N)=N/N=C/c1ccccc1O	94.8%	88.5%	90.8%	70.2%	92.5%	74.9%	79%	80.1%	68.3%	71.2%	61.1%	81.3%	96.7%	6.53% (active)	92.4%	97.8%	63.1%	68.8%	83.3%	64%
COc1ccc(C2CC(c3ccc(OC)cc3O)=NN2c2ccc(S(N)(=O)=O)cc2)cc1 (stereo not given)	58.7%	20.9%	54.2%	27.6%	43.9%	29.1%	71.2%	13.5%	4.82% (active)	8.1% (active)	-32.6% (active)	43%	83.7%	42.3%	69.2%	13.2%	47.7%	78.1%	54%	24.5%
O=C(Nc1ccc(S(=O)(=O)NC2CCCCCC2)cc1)C(c1ccccc1)S(=O)(=O)c1ccc(F)cc1 (stereo not given)	-22.9% (active)	5.65% (active)	12.6%	-44.2% (active)	6.92% (active)	0.641% (active)	-33.2% (active)	4.59% (active)	6.98% (active)	-0.97% (active)	-23.1% (active)	8.45% (active)	5.42% (active)	4.28% (active)	3.67% (active)	9.4% (active)	3.59% (active)	-2.41% (active)	15.1%	8.11% (active)
C=C(C)[C@@H]1CC[C@]2(C(N)=O)CC[C@]3(C)[C@H](CC[C@@H]4[C@@]5(C)CCCNC(C)(C)[C@@H]5CC[C@]43C)[C@@H]12	105%	87.5%	77.7%	84.4%	107%	88.9%	99%	52.5%	48.9%	3% (active)	13.5%	82.1%	82.9%	83.6%	87.5%	84.2%	88.8%	74.9%	84.6%	55.9%
Cc1c(Cl)cccc1NC(=O)c1sc2nc3c(cc2c1N)CCCCC3	48.5%	42.2%	44.9%	55.2%	65.6%	62.5%	-3.71% (active)	9.59% (active)	14.4%	12.8%	22.2%	31.5%	58.3%	59.2%	47.8%	54.9%	-3.42% (active)	38%	19.7%	44%
COc1ccc(Cl)c([N+](=O)[O-])c1	104%	103%	99%	90.6%	95.8%	107%	113%	109%	95.2%	93.1%	106%	106%	102%	101%	98%	108%	112%	105%	102%	84%
COc1ccc([C@H]2[C@@H](F)C(=O)N2c2cc(OC)c(OC)c(OC)c2)cc1F	58.8%	72.2%	33.3%	43.2%	64.4%	32.7%	-5.5% (active)	13.2%	19.7%	13.3%	15.3%	13.7%	43.6%	54.9%	33.4%	31.9%	-4.18% (active)	25.5%	8.4% (active)	74.9%
C#C[C@@]1(O)[C@@H](CO)O[C@@H](n2cc(F)c3c(N)ncnc32)[C@@H]1O	-1.11% (active)	1.34% (active)	2.43% (active)	-15.5% (active)	3.69% (active)	-10.6% (active)	-76% (active)	13.3%	4.47% (active)	12.9%	5.11% (active)	9.54% (active)	9.96% (active)	4.75% (active)	-7.75% (active)	-17.4% (active)	10.9%	28.4%	4.76% (active)	-13.8% (active)
COc1ccc2[nH]c(-c3ccccc3)c(C=C(C#N)C#N)c2c1	24.1%	33.3%	59%	53.1%	41.5%	54.2%	21%	2.26% (active)	0.472% (active)	-5.05% (active)	-50.2% (active)	48.2%	65.7%	35%	51.2%	49.5%	7.4% (active)	40.9%	-4.6% (active)	26.4%
CC(C)(C)c1ccc2oc(=O)n(SC(Cl)(Cl)Cl)c2c1	93.9%	92.2%	102%	94.9%	92.4%	106%	109%	83.5%	77.2%	92.3%	102%	111%	105%	106%	102%	111%	106%	119%	100%	93.4%
CCC[S@@](=O)c1ccc2nc(NC(=O)OC)[nH]c2c1	95.1%	90.2%	96.4%	90.9%	91.9%	102%	87.6%	86.4%	74.5%	41.6%	95%	77.1%	102%	98.9%	63.6%	91.3%	93.5%	91.2%	91.5%	78.1%
COc1ccc(OCC(=O)OC(C)C)cc1	109%	99%	96.8%	89.6%	92.9%	108%	92%	112%	91.1%	91.9%	106%	105%	99.6%	101%	112%	103%	99.1%	100%	93.3%	101%
O=c1[nH]c2ccccc2cc1-c1nc2ccc(Cl)cc2[nH]1	18.7%	22.6%	48.4%	45.7%	37.5%	27%	48.3%	13.7%	-19.7% (active)	8.43% (active)	-38.5% (active)	57.7%	100%	51%	14%	26.5%	35.5%	46.1%	74.4%	35.1%
